{
  "source": "the supplement of paper PMC8975748",
  "note": "Counter-ions that a name gives are not always drawn.",
  "data": [
    {"system": "Saccharomyces cerevisiae BY4741 SeMeCo community", "test": "z-score of subpopulation abundance vs DMSO median, subpopulation auxotrophic for U; higher = larger share of this subpopulation than in DMSO controls", "settings": "10 µM; 24 h; SM minimal medium; subpopulation (auxotrophy): U", "protocol": "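Fluorescent four-plasmid SeMeCo (self-establishing metabolically cooperating S. cerevisiae BY4741 community; plasmids pH-mRuby2, pL-mWasabi, pU-eCFP, pM-TagRFP657) was grown 24 h in minimal SM medium with each Selleck FDA-approved drug at 10 µM in 384-well plates. Cells were fixed and imaged by high-content confocal microscopy. For each auxotrophic subpopulation (and the prototroph), a z-score gives the deviation from the DMSO vehicle-control population median.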", "values": [
      {"smiles": "CC/C(=C(/CC)c1ccc(O)cc1)c1ccc(O)cc1", "note": "[Diethylstilbestrol]", "z-score of subpopulation abundance": -1.17},
      {"smiles": "Cc1ncc([N+](=O)[O-])n1CC(O)CCl", "note": "(stereo not given) [Ornidazole]", "z-score of subpopulation abundance": -0.47},
      {"smiles": "CC[C@H](Nc1ncnc2[nH]cnc12)c1nc2cccc(F)c2c(=O)n1-c1ccccc1", "note": "[Idelalisib (CAL-101, GS-1101)]", "z-score of subpopulation abundance": 1.09},
      {"smiles": "CCCCCCCCCCCCCCCC[N+](C)(C)C", "note": "[Cetrimonium Bromide (CTAB)]", "z-score of subpopulation abundance": -1.73},
      {"smiles": "O=C(O)CCNC(=O)c1ccccc1", "note": "[Betamipron]", "z-score of subpopulation abundance": 0.99},
      {"smiles": "CCOC(=O)c1c(CSc2ccccc2)n(C)c2cc(Br)c(O)c(CN(C)C)c12", "note": "[Arbidol HCl]", "z-score of subpopulation abundance": 1.69},
      {"smiles": "CC(C(=O)O)c1cccc(C(=O)c2ccccc2)c1", "note": "(stereo not given) [Ketoprofen]", "z-score of subpopulation abundance": -0.65},
      {"smiles": "CC[C@H]1OC(=O)[C@H](C)[C@@H](O[C@H]2C[C@@](C)(OC)[C@@H](O)[C@H](C)O2)[C@H](C)[C@@H](O[C@@H]2O[C@H](C)C[C@H](N(C)C)[C@H]2O)[C@](C)(O)C[C@@H](C)CN(C)[C@H](C)[C@@H](O)[C@]1(C)O", "note": "[Azithromycin Dihydrate]", "z-score of subpopulation abundance": -0.03},
      {"smiles": "CNCc1cc(-c2ccccc2F)n(S(=O)(=O)c2cccnc2)c1", "note": "[Vonoprazan Fumarate (TAK-438)]", "z-score of subpopulation abundance": 0.84},
      {"smiles": "Oc1ccc(Cl)c2cccnc12", "note": "[Cloxiquine]", "z-score of subpopulation abundance": -1.71},
      {"smiles": "CCC[C@@H]1C[C@@H](C(=O)N[C@@H]([C@H]2O[C@H](SC)[C@H](O)[C@@H](O)[C@H]2O)[C@@H](C)O)N(C)C1", "note": "[Lincomycin Hydrochloride Monohydrate]", "z-score of subpopulation abundance": 0.86},
      {"smiles": "C[C@H]1[C@H](NC(=O)/C(=N\\OC(C)(C)C(=O)O)c2csc(N)n2)C(=O)N1S(=O)(=O)O", "note": "[Aztreonam]", "z-score of subpopulation abundance": -0.07},
      {"smiles": "CSc1nc2cc(Cl)c(Oc3cccc(Cl)c3Cl)cc2[nH]1", "note": "[Triclabendazole]", "z-score of subpopulation abundance": -0.92},
      {"smiles": "CC1(C)S[C@@H]2[C@H](NC(=O)C(C(=O)O)c3ccccc3)C(=O)N2[C@H]1C(=O)O", "note": "(stereo not given in full) [Carbenicillin disodium]", "z-score of subpopulation abundance": -0.46},
      {"smiles": "CC(=O)OC(C)C[N+](C)(C)C", "note": "(stereo not given) [Methacholine chloride]", "z-score of subpopulation abundance": 0.32},
      {"smiles": "COCC1=C(C(=O)OC(C)OC(=O)OC(C)C)N2C(=O)[C@@H](NC(=O)/C(=N\\OC)c3csc(N)n3)[C@H]2SC1", "note": "(stereo not given in full) [Cefpodoxime proxetil]", "z-score of subpopulation abundance": 0.51},
      {"smiles": "CCCCC(F)(F)[C@@]1(O)CC[C@H]2[C@@H](CC(=O)[C@@H]2CCCCCCC(=O)O)O1", "note": "[Lubiprostone]", "z-score of subpopulation abundance": 0.27},
      {"smiles": "CCNC(=O)[C@@H]1CCCN1C(=O)[C@H](CCCNC(=N)N)NC(=O)[C@H](CC(C)C)NC(=O)[C@@H](CC(C)C)NC(=O)[C@H](Cc1ccc(O)cc1)NC(=O)[C@H](CO)NC(=O)[C@H](Cc1c[nH]c2ccccc12)NC(=O)[C@H](Cc1c[nH]cn1)NC(=O)[C@@H]1CCC(=O)N1", "note": "[Leuprolide Acetate]", "z-score of subpopulation abundance": 0.31},
      {"smiles": "Cc1cccc(C#Cc2ccccc2)n1", "z-score of subpopulation abundance": 0.22},
      {"smiles": "CNC1CCCN(c2c(F)cc3c(=O)c(C(=O)O)cn(C4CC4)c3c2OC)C1", "note": "(stereo not given) [Balofloxacin]", "z-score of subpopulation abundance": 0.18},
      {"smiles": "CC[C@H]1OC(=O)[C@H](C)[C@@H](O[C@H]2C[C@@](C)(OC)[C@@H](O)[C@H](C)O2)[C@H](C)[C@@H](O[C@@H]2O[C@H](C)C[C@H](N(C)C)[C@H]2O)[C@](C)(O)C[C@@H](C)C(=O)[C@H](C)[C@@H](O)[C@]1(C)O", "note": "[Erythromycin]", "z-score of subpopulation abundance": -1.28},
      {"smiles": "CO[C@H]1C[C@@H]2CC[C@@H](C)[C@@](O)(O2)C(=O)C(=O)N2CCCC[C@H]2C(=O)O[C@H]([C@H](C)C[C@@H]2CC[C@@H](OC(=O)C(C)(CO)CO)[C@H](OC)C2)CC(=O)[C@H](C)/C=C(\\C)[C@@H](O)[C@@H](OC)C(=O)[C@H](C)C[C@H](C)/C=C/C=C/C=C/1C", "z-score of subpopulation abundance": 3.43},
      {"smiles": "COc1cc(Cc2cnc(N)nc2N)cc(OC)c1OC", "note": "[Trimethoprim]", "z-score of subpopulation abundance": 0.2},
      {"smiles": "Cn1c(=O)c2[nH]cnc2n(C)c1=O", "note": "[Aminophylline]", "z-score of subpopulation abundance": 0.26},
      {"smiles": "CCN(CC)CCNC(=O)c1cc(S(C)(=O)=O)ccc1OC", "note": "[Tiapride Hydrochloride]", "z-score of subpopulation abundance": 0.29},
      {"smiles": "CC1=C(CC(=O)O)c2cc(F)ccc2/C1=C\\c1ccc([S+](C)[O-])cc1", "note": "(stereo not given) [Sulindac]", "z-score of subpopulation abundance": -1.92},
      {"smiles": "Cc1cc(-n2c(=O)[nH]c(=O)n(C)c2=O)ccc1Oc1ccc(SC(F)(F)F)cc1", "note": "[Toltrazuril]", "z-score of subpopulation abundance": -0.51},
      {"smiles": "CCCCCCCCN=C(N)NC(N)=NCc1ccc(Cl)c(Cl)c1", "note": "[Olanexidine Hydrochloride semihydrate]", "z-score of subpopulation abundance": -3.91},
      {"smiles": "CCOC(=O)C1=C[C@]2(CC)CCCN3CCc4c(n1c1ccccc41)[C@@H]32", "note": "[Vinpocetine]", "z-score of subpopulation abundance": 0.11},
      {"smiles": "CN(C)CCCN1c2ccccc2Sc2ccc(Cl)cc21", "note": "[Chlorpromazine HCl]", "z-score of subpopulation abundance": 0.63},
      {"smiles": "Cc1ccc(-c2ncc(Cl)cc2-c2ccc(S(C)(=O)=O)cc2)cn1", "note": "[Etoricoxib]", "z-score of subpopulation abundance": -0.32},
      {"smiles": "CCCCc1oc2ccc(NS(C)(=O)=O)cc2c1C(=O)c1ccc(OCCCN(CCCC)CCCC)cc1", "note": "[Dronedarone HCl]", "z-score of subpopulation abundance": -0.45},
      {"smiles": "Cc1ccc2c(Cl)cc(Cl)c(O)c2n1", "note": "[Chlorquinaldol]", "z-score of subpopulation abundance": -6.35},
      {"smiles": "C#C[C@]1(O)CC[C@H]2[C@@H]3CCc4cc(OC5CCCC5)ccc4[C@H]3CC[C@@]21C", "note": "[Quinestrol]", "z-score of subpopulation abundance": -0.2},
      {"smiles": "Nc1cc(C(Cl)=C(Cl)Cl)c(S(N)(=O)=O)cc1S(N)(=O)=O", "note": "[Clorsulon]", "z-score of subpopulation abundance": 0.03},
      {"smiles": "CC(=O)NS(=O)(=O)c1ccc(N)cc1", "note": "[Sulfacetamide Sodium]", "z-score of subpopulation abundance": 0.86},
      {"smiles": "CN1CCC(=C2c3ccccc3C=Cc3ccccc32)CC1", "note": "[Cyproheptadine hydrochloride]", "z-score of subpopulation abundance": 0.43},
      {"smiles": "COCCCC/C(=N\\OCCN)c1ccc(C(F)(F)F)cc1", "note": "[Fluvoxamine maleate]", "z-score of subpopulation abundance": -0.51},
      {"smiles": "CC(C)(C)C1CCC(CC2=C(O)c3ccccc3C(=O)C2=O)CC1", "note": "(stereo not given) [Buparvaquone]", "z-score of subpopulation abundance": -0.95},
      {"smiles": "O=C1OCCN1/N=C/c1ccc([N+](=O)[O-])o1", "note": "[Furazolidone]", "z-score of subpopulation abundance": -7.17}
    ]}
  ]
}
